Compounds with a hit are over-represented: about 3.8% of the library has one in this group of screens.
pPAFAH FP inh = pPAFAH (human) enzyme inhibition | Q13093 | recombinant pPAFAH, FP-rhodamine probe fluorescence polarization | inhibition, % at 3.39 µM | hit rate 1.5% among 330,000;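 active means inhibition above the mean inhibition across the screen plus 3 SD, cut at about 25% in these data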;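 further: inhibitors block binding of the rhodamine activity-based probe so polarization drops; 0% = enzyme with DMSO and 100% = wells lacking pPAFAH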
Target sequence (Q13093 whole entry, looked up): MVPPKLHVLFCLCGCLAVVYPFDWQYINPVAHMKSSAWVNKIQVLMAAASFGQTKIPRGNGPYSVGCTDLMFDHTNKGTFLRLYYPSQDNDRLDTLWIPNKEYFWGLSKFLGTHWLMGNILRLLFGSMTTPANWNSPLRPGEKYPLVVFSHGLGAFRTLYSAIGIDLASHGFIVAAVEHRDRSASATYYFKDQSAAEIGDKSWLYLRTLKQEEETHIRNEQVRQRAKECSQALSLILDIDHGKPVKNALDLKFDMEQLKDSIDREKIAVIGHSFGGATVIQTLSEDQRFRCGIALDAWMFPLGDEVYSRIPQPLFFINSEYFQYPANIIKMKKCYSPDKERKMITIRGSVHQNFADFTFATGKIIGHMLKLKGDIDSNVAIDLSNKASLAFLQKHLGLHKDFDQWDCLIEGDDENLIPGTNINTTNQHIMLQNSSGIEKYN
PAFAH1B2 inh = PAFAH1B2 (human) inhibition. inhibition, % at 3.39 µM. hit rate 1.2% among 340,000. AID 492953. P68402. recombinant PAFAH1B2, FP-rhodamine activity probe, fluorescence polarization;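 active means inhibition above the mean of all tested compounds plus 3 SD, cut at about 24% in these data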;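 further: 0% = enzyme with DMSO and 100% = wells lacking PAFAH1B2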
M18AAP inhibitor = PfM18AAP enzyme inhibition; recombinant PfM18AAP, H-Glu-NHMec fluorogenic cleavage; inhibition, % at 7.35 µM; hit rate 1.2% among 290,000; AID 1822;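 active means inhibition above the campaign mean inhibition over all tested compounds plus 3 SD, cut at about 28% in these data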;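 further: 0% = plate median of test compound wells and 100% = 2 mM ZnCl2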
PAFAH1B3 FP inh = inhibitors of human PAFAH1B3; Q15102; recombinant PAFAH1B3, FP-rhodamine probe, fluorescence polarization; inhibition, % at 3.39 µM; hit rate 0.28% among 340,000;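 active means inhibition above the screen-wide average of all tested compounds plus 3 SD, cut at about 25% in these data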;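 further: 0% = enzyme with DMSO only and 100% = wells lacking PAFAH1B3 protein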
PAFAH2 FP inh = PAFAH2 (human) inhibition | inhibition, % at 3.39 µM | recombinant PAFAH2, FP-rhodamine activity probe, fluorescence polarization | hit rate 0.99% among 340,000 | Q99487;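 active means inhibition above the mean over all tested compounds plus 3 SD, cut at about 30% in these data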;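 further: inhibitors block probe labeling of enzyme so polarization drops; 0% = enzyme with DMSO and 100% = wells lacking PAFAH2 protein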
DSG3 Ab inh = blocks pemphigus antibody binding to human desmoglein-3. hit rate 0.48% among 310,000. P32926. DSG3-coupled beads, scFv-anti-DSG3-GFP binding, flow cytometry; active compounds read low. AID 588358. binding (percent of control), % at 10 µM;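 active means binding more than 3 SD below its plate's average and above zero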;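 further: hits lower antibody fragment binding to DSG3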
An asterisk follows results filed as active; · = no result given.

SMILES | pPAFAH FP inh | PAFAH1B2 inh | M18AAP inhibitor | PAFAH1B3 FP inh | PAFAH2 FP inh | DSG3 Ab inh
CC(=O)Oc1ccc(C(=O)NCc2ccco2)cc1 | 6 | 2 | 3 | 7 | 9 | 103
Cc1c(N=Cc2cc(Br)cc(Br)c2O)cccc1C(=O)O | 0 | 1 | 34* | 8 | 0 | 101
CCc1ccc2oc(=O)cc(CN(C)Cc3ccccc3)c2c1 | 0 | 38* | -5 | 3 | -9 | 116
CSc1nc2nccc(-c3ccc(-c4ccccc4)cc3)n2n1 | 4 | 0 | -5 | 3 | 3 | 96
CCOc1cc(CNCCc2ccc(S(N)(=O)=O)cc2)ccc1OCc1ccc(Cl)cc1 | 0 | 28* | 8 | 3 | 1 | 114
Cc1nnc2n(c1=O)C(CS(=O)(=O)c1ccccc1)CS2 (stereo unspecified) | 5 | 7 | -9 | 4 | 0 | 92
Cc1ccc(NC(=O)COC(=O)Cc2c[nH]c3ccccc23)cc1 | · | · | · | · | · | 98
N#CC1=C(SCC(=O)NC2CC2)NC(=O)C(C#N)C12CCCCC2 (stereo unspecified) | 6 | 6 | 3 | 0 | 2 | 94
CCOc1ccc(S(=O)(=O)N2CCN(C(=O)c3ccccc3Cc3ccccc3)CC2)cc1 | 1 | 4 | · | 4 | 14 | 80*
Cc1nn(CC(=O)NNC(=S)NCC2CCCO2)c(C)c1Br (stereo unspecified) | 28* | 5 | 11 | 6 | -1 | 101
Cc1ccc(S(=O)(=O)N2CCOCC2)cc1C(=O)OCC(=O)c1ccc(Br)cc1 | -5 | 26* | · | -1 | 4 | ·
C=CCN(C)NC(=O)Nc1ccccc1 | 2 | 3 | -6 | 11 | -2 | 96
Cc1cc(C)cc(N(CC(=O)NC2CCC(C)CC2)S(=O)(=O)c2c(C)[nH]c(=O)[nH]c2=O)c1 (stereo unspecified) | -4 | 6 | -13 | 4 | 7 | 89
O=S(=O)(Nc1cccc(F)c1)c1ccc(S(=O)(=O)N2CCOCC2)cc1 | · | · | · | · | · | 106
COc1ccc(NC(=O)CN(C)C2CCCCC2)cc1Cl | 1 | 8 | -11 | 3 | 0 | 101
C=CCSc1cc(C)nc2c(-c3ccccc3)c(C)nn12 | 2 | 2 | 0 | 2 | 4 | ·
CCCCc1ccc(C2C3=C(CC(C)(C)CC3=O)NC3=C2C(=O)c2ccccc23)cc1 (stereo unspecified) | 27* | -5 | 1 | 16 | -7 | 108
COC/C=C/C1=CC2=CC(=O)C(C)(OC(=O)c3cccs3)C(=O)C2=CO1 (stereo unspecified) | 13 | · | · | · | · | ·
O=Cc1c[nH]c2ccc(S(=O)(=O)N3CCCCC3)cc12 | · | · | · | · | · | 101
O=C(O)C/C(=C\c1ccc(N2CCOCC2)c([N+](=O)[O-])c1)c1nc2ccccc2s1 | 26* | 4 | 0 | -7 | 12 | 93
COC/C=C/C1=CC2=CC(=O)C(C)(OC(=O)C3CCCC3)C(=O)C2=CO1 (stereo unspecified) | 24 | -5 | · | 6 | 16 | 97
O=C(c1ccc(CS(=O)Cc2ccc(Cl)cc2)o1)N1CCN(c2ccc(F)cc2)CC1 (stereo unspecified) | 30* | 11 | 3 | 3 | 1 | 111
Clc1ccc(CNc2nc(CN3CCOCC3)nc3scc(-c4ccccc4)c23)cc1 | 33* | 7 | 0 | 9 | -1 | ·
COc1ccc(C(=O)OCCN2CCCCC2)cc1 | 2 | 6 | -7 | 7 | 1 | 104
C[C@H]1CN([C@@H](C)CO)C(=O)c2cc(Br)cnc2O[C@H]1CN(C)C(=O)c1ccccn1 | · | · | · | · | · | 101
CCCc1ccc(Oc2cc(Cl)nc(N)n2)cc1 | 26* | 6 | 1 | 10 | 11 | 77
COc1cc(C(=O)ON=C2C(C)=CC(=O)C=C2C)cc(OC)c1OC | 5 | 7 | 9 | 9 | 83* | ·
COc1ccc(/C=C/C(=O)OCC(=O)NC2CCCC(C)C2C)c(OC)c1 (stereo unspecified) | 29* | -2 | · | -1 | 76* | 104
